Assay outcomes from PubChem BioAssay.
PfHsp90 yeast 2: reduces growth (ATP signal) of yeast expressing P. falciparum Hsp90; S. cerevisiae expressing PfHsp90, BacTiter-Glo ATP, 48 h; yeast lacking PDR1 and PDR3 efflux regulators; inhibition, % at 9.4 µM; hit rate 0.32% among 310,000;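 active = every replicate shows inhibition above about 80%, whatever the replicate mean, limit read from the data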;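 also: 0% = DMSO neutral controls and 100% = 20 µM radicicol positive controls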
tim10-1 inh: growth inhibitors of tim10-1 mutant yeast | S. cerevisiae tim10-1 ts strain growth, BacTiter-Glo, 24 h | inhibition, % at 20 µM | hit rate 2.2% among 330,000;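 active = inhibition of at least 40%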;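 also: mutant grown at 25 °C; 0% = DMSO wells with yeast and 100% = wells holding no yeast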
Rce1 inh: blocks yeast Ras-converting enzyme; Q03530; yeast membranes, quenched prenylated peptide cleavage fluorescence; calls only; hit rate 0.27% among 290,000; AID 2563;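 active = fall in fluorescence gain of 50% or more versus controls, with final raw signal at or below 3038400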;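 also: plate controls were neutral control wells for no effect and wells lacking membranes for full effect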
Target sequence (Q03530 whole entry, looked up): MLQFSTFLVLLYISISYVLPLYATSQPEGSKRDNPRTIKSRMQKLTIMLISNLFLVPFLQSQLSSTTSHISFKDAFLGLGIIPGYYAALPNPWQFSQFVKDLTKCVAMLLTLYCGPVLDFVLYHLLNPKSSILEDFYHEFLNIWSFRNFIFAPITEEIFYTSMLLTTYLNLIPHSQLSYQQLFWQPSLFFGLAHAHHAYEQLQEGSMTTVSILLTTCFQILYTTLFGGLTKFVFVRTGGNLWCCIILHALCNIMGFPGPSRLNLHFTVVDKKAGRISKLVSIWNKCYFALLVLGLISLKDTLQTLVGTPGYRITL
tim23-1 inh: growth inhibitors of tim23-1 mutant yeast; hit rate 1.3% among 330,000; inhibition, % at 20 µM; S. cerevisiae tim23-1 growth, BacTiter-Glo luminescence, 24 h;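 active = growth inhibition of the mutant yeast at or above 50%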;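 also: temperature-sensitive mutant grown at 25 °C; plate controls were DMSO-treated mutant yeast for no effect and medium wells lacking yeast for full effect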
TIM10 inh: TIM10 yeast growth inhibition | S. cerevisiae TIM10 strain growth, BacTiter-Glo luminescence, 24 h | inhibition, % at 10 µM | hit rate 1.4% among 330,000;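 active = inhibition of 40% or more at the single tested concentration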;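 also: wild-type TIM10 isogenic control strain grown at permissive 25 °C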
TIM10 conf: confirmation of TIM10 yeast growth inhibitors; shares compounds with TIM10 inh; S. cerevisiae tim10 strain growth, BacTiter-Glo luminescence, 24 h; inhibition, % at 10 µM; hit rate 63% among 4,600; AID 463215;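 active = inhibition of yeast growth at or above a set limit in either of two replicates at 10 µM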;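 also: this counterscreen used the strain with wild-type TIM10; 0% = yeast with DMSO and 100% = medium wells lacking yeast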
tim23-1 confirm: confirmation of tim23-1 mutant yeast growth inhibitors; shares compounds with tim23-1 inh; S. cerevisiae tim23-1 growth, BacTiter-Glo luminescence, 24 h; AID 463218; hit rate 83% among 4,400; inhibition, % at 20 µM;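 active = inhibition above about 39% in either of two replicate wells at 20 µM, limit read from the data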;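 also: temperature-sensitive tim23-1 mutant grown at 25 °C; 0% = DMSO wells with yeast and 100% = medium wells without yeast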
* hit, by the source's call; i = inactive; / = no result shown. Most compounds without a hit are left out; they make up all but 3.7% or so of the library.

SMILES	PfHsp90 yeast 2	tim10-1 inh	Rce1 inh	tim23-1 inh	TIM10 inh	TIM10 conf	tim23-1 confirm
CCn1c(CSCc2ccc(Cl)cc2)nnc1SCC(=O)Nc1cccc(C(=O)O)c1	-2.7	-10.6	i	3.6	-7.5	/	/
N#C/C(=C\c1cccc(O)c1)c1nc2ccccc2o1	1.5	23.1	i	44.6	39.8	/	/
COC(=O)c1ccc(C(=O)OC)c(NC(=O)CSc2cccc[n+]2[O-])c1	-5.3	27.7	i	69.4*	41.2*	14.1	74.7*
CC12CC3CC(C)(C1)CC(C(=O)NC(=S)N1CCCCC1)(C3)C2	-23.2	24.9	i	51.0*	41.5*	13.6	32.2
N/C(=N\OC(=O)c1ccc(Cl)cc1[N+](=O)[O-])c1ccccn1	1.0	6.7	i	77.4*	62.3*	70.8*	71.4*
CC(=O)c1ccc(NC(=O)c2cn(-c3ccccc3)nc2-c2ccncc2)cc1	-14.6	-8.1	i	1.7	-8.5	/	/
O=C(O)c1cn2c3c(ccc(Cl)c3c1=O)OCC2	17.3	-10.8	i	13.9	13.2	/	/
COc1cc(NC(=O)Nc2ccc3c(c2)OCO3)cc(OC)c1OC	/	3.0	i	-10.2	14.0	/	/
CC(=O)Nc1ccc(S(=O)(=O)N2CCC(C(=O)NCc3cccnc3)CC2)cc1	-6.5	1.8	i	-5.3	-3.5	/	/
N/C(Cc1ccc(Cl)cc1Cl)=N\OC(=O)c1ccc(Br)o1	97.6*	6.7	i	80.3*	86.3*	86.5*	48.4*
O=C(Nc1ccc2c(c1)CCC2)c1cccs1	0.7	33.9	i	53.4*	45.4*	34.9*	49.2*
O=C(Nc1cc(Cl)ccc1-n1cncn1)c1cccs1	11.1	9.1	i	-2.3	12.9	/	/
CCCNC(=O)c1ccc(-c2nc3ccccc3s2)s1	56.1	3.3	i	55.6*	54.8*	32.8*	76.7*
CCOC(=O)c1sc2ccccc2c1OC(=O)c1ccccc1OC	1.2	35.4	i	53.8*	48.5*	44.4*	50.2*
O=C1C2=C(Nc3ccccc3SC2c2ccco2)c2ccccc21 (stereo not given)	-12.9	19.9	i	54.8*	45.8*	43.4*	81.9*
Cn1c(C(=O)Nc2ccc3c(c2)OCCO3)cc2sccc21	10.0	17.7	i	56.2*	55.7*	19.2	43.5*
COc1cccc(-c2nc(CS(=O)(=O)CC(=O)NCCN3CCOCC3)c(C)o2)c1	23.0	-9.2	i	-4.8	-2.3	/	/
C/C(=N\NC(=O)c1ccccn1)c1ccc(C(=O)O)s1	/	-2.0	i	1.1	4.6	/	/
N/C(=N/OC(=O)c1cccc([N+](=O)[O-])c1)c1cccc([N+](=O)[O-])c1	1.1	19.8	i	-13.7	-26.2	/	/
C[C@]12CC[C@H](O)CC1=CCC1C2CC[C@@]2(C)C1CC[C@@H]2NC(=O)[C@@H](N)Cc1ccccc1 (stereo not given in full)	40.0	34.1	/	57.7*	54.6*	59.6*	55.0*
CC(C)(C)n1cnc2cc(NC(=O)c3cccs3)ccc21	23.2	24.9	i	52.5*	61.4*	55.4*	70.9*
Cc1ccccc1CC(=O)Nc1cccnc1	-4.3	11.0	i	1.4	8.2	/	/
Cc1ccc(C(=O)N2CCc3ccccc32)cc1C	-3.7	/	/	/	/	/	/
COC(=O)N/N=C/c1cc(Cl)cc(Cl)c1OCc1ccccc1	7.1	10.9	i	-0.5	6.9	/	/
O=C(O)/C=C1\NC(=O)c2ccccc21	-10.3	17.2	i	16.1	5.5	/	/
SMILES	PfHsp90 yeast 2	tim10-1 inh	Rce1 inh	tim23-1 inh	TIM10 inh	TIM10 conf	tim23-1 confirm
CCCC1CCC(c2ccc(C(=O)NN)cc2)CC1 (stereo not given)	2.8	31.7	i	54.7*	47.3*	32.5*	18.2
COc1ccccc1C1CCN(c2cc(O)ccc2[N+](=O)[O-])CC1	-18.5	36.5	i	59.8*	47.6*	42.9*	59.5*
N/C(=N\OC(=O)c1cc(Br)ccc1Cl)c1ccccn1	-10.3	27.5	i	62.2*	45.2*	65.2*	45.5*
O=C(CCc1nc2ccccc2c(=O)[nH]1)N1CCN(S(=O)(=O)c2cc(Cl)ccc2Cl)CC1	-17.3	/	/	/	/	/	/
Cc1ccc(C(=O)N2CCN(c3ccc(C(F)(F)F)cn3)CC2)cc1	20.6	20.4	i	13.6	21.9	/	/
Clc1ccc(-c2nnnn2-c2ccc(Cl)cc2)cc1	-12.9	25.4	i	27.3	34.1	/	/
